From PubChem BioAssay (NCI)
The panel holds about 83,000 compounds, 20% with a hit somewhere; the sample as a whole holds those more often.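 96-well plates, one dose, 48 hours. Percent growth reported; active if below 10.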 A number with no mark means an inactive call. Calls of active or inactive are those of the source.

What was measured:
Test in all cases: NCI-60 one-dose screen, 48 h (100 = growth as untreated, 0 = no growth, -100 = all killed)
Conditions in all cases: 10 µM unless noted
DU-145 prostate = tested on: DU-145 prostate
K-562 leukemia = tested on: K-562 leukemia
MALME-3M melanoma = tested on: MALME-3M melanoma
MDA-MB-231 breast = tested on: MDA-MB-231 breast
RXF 393 renal = tested on: RXF 393 renal
SF-268 CNS = tested on: SF-268 CNS
SF-539 CNS = tested on: SF-539 CNS
UACC-257 melanoma = tested on: UACC-257 melanoma
M14 melanoma = tested on: M14 melanoma
SF-295 CNS = tested on: SF-295 CNS

Structure (SMILES) | growth (DU-145 prostate) | growth (K-562 leukemia) | growth (MALME-3M melanoma) | growth (MDA-MB-231 breast) | growth (RXF 393 renal) | growth (SF-268 CNS) | growth (SF-539 CNS) | growth (UACC-257 melanoma) | growth (M14 melanoma) | growth (SF-295 CNS)
CCOc1cc(CCNS(=O)(=O)c2ccc(C)cc2)c(C(C)=O)cc1OCC | 76.1% [100 µM] | 41.3% [100 µM] | 98.3% [100 µM] | 78.5% [100 µM] | 87% [100 µM] | 79.9% [100 µM] | 101% [100 µM] | 77.8% [100 µM] | 79.9% [100 µM] | 
Cc1ccc(C2=Nc3c(ccc4c(C)c(C)c(=O)oc34)OC2)cc1 | 106% | 95.4% | 104% | 105% | 109% | 108% |  |  | 103% | 94.3%
NC(=O)c1cc(Cl)ccc1NC(=O)c1ccccc1-c1ccccc1 | -8.79% (active) | 11.5% | 30.4% | 29.4% |  | 54.1% | -12.5% (active) | 68.6% | -24% (active) | 8.66% (active)
COc1ccc(NC(=O)c2ccc(-c3ccccc3)cc2)c(C(N)=O)c1 | 102% | 92.5% | 91.6% | 91.3% |  | 113% | 97.4% | 102% | 110% | 99.3%
COc1cc(-c2nnc(-c3nc(-c4cc(OC)c(OC)c(OC)c4)n4ccccc34)o2)ccc1N | 85.4% | 64.7% | 86.5% | 84.4% | 84.4% | 83.6% | 98.8% | 93.2% | 80.3% | 
O=C(CN1CCN(c2ccc(Cl)cc2)CC1)N1CCN(c2nnc(-c3ccc(Cl)cc3)c(-c3ccc(Cl)cc3)n2)CC1 | 87% | 33% | 114% | 95.1% |  | 83.4% | 82.3% |  |  | 82.3%
CC1CC=CCC1C1OCC(C)(C)CO1 (configuration not stated) | 108% | 102% | 109% | 112% | 103% | 106% | 95.5% | 97% | 101% | 
COc1ccc(-c2nnc3c4[nH]cnc4ncn23)c(OC)c1 | 26.5% | 11.5% | 37.4% | 29% |  | 33% | 14.6% | 40.6% |  | 20.1%
Cc1nn2c(/C=C3/C(=O)Nc4cc(Cl)ccc43)c(-c3ccccc3)nc2s1 | 33.4% | 23.5% | -64.6% (active) | 8.57% (active) | -18% (active) | 50.1% | -41.4% (active) | -29% (active) | 22.2% | 
O=C1c2cccc3c([N+](=O)[O-])ccc(c23)C(=O)N1CCCCl | -82.1% [100 µM] (active) | -25.8% [100 µM] (active) | -73.9% [100 µM] (active) | -93.1% [100 µM] (active) | -83.3% [100 µM] (active) | -78.9% [100 µM] (active) |  | -97% [100 µM] (active) | -85.6% [100 µM] (active) | -92% [100 µM] (active)
Cc1cn(C(C=O)OC(C=O)CO)c(=O)[nH]c1=O (configuration not stated) | 108% | 104% | 98.8% | 108% |  | 113% | 104% | 88% | 108% | 102%
O=C(O)C1CCN(S(=O)(=O)c2ccc(-c3ccccc3)cc2)CC1 | 114% | 109% | 127% | 98.7% |  | 108% | 109% | 56.2% | 109% | 192%
O=C1Nc2ccc(Cl)cc2[C@@](C#CC2CC2)(C(F)(F)F)O1 | 104% | 67.3% | 93.4% | 86.5% |  | 117% | 104% | 79.9% | 86.2% | 82%
O=C(/C=C(\Nc1ccccc1)c1ccccc1)c1cn(-c2ccc([N+](=O)[O-])cc2)nn1 | 125% | 73.8% | 103% | 103% |  | 98.3% | 94.9% | 42.4% | 97.6% | 73.3%
COc1ccc(CC(=O)Nc2nn3c(-c4cc(C(F)(F)F)cc(C(F)(F)F)c4)nnc3s2)cc1 | 86% | 62.4% | 80.9% | 88% |  | 85.8% | 65.7% | 58.2% | 97% | 66.1%
CCSc1ncc(Br)c(Sc2nc(N)nc3nc[nH]c23)n1 | 43.1% | 26.6% | 36.2% | 40.9% |  | 44.8% | 60.1% |  | 31.7% | 38.6%
CC(C)=CCNc1ncnc2c1ncn2C1OC(COP(=O)(O)O)C(O)C1O (configuration not stated) | 4.87% (active) | 16.1% | 68.5% | 5.56% (active) |  | 59.9% | 52% | 94.1% | 50.5% | 25.6%
COc1ccc(-n2cnc3cc(C(=O)N4CCCCC4)ccc32)cc1 | 111% | 99.4% | 97% | 96.4% |  | 105% | 98.1% | 101% | 101% | 97.9%
COc1cccc(N2CCN(CC(=O)N3CCN(c4nnc(-c5ccc(Cl)cc5)c(-c5ccc(Cl)cc5)n4)CC3)CC2)c1 | 89% | 32.6% | 92.2% | 83.1% |  | 84.1% | 57.8% |  | 70.5% | 66.7%
COC(=O)c1c(NC(=O)CSc2nnnn2-c2ccc(OC)cc2)sc(C)c1C | 108% | 81.5% | 104% | 76.5% |  | 93.5% | 98.3% | 16.8% | 95.8% | 156%
COC(=O)C1CCN(S(=O)(=O)c2ccc(-c3ccccc3)cc2)CC1 | 110% | 103% | 122% | 115% |  | 102% | 101% | 62.7% | 107% | 195%
O=c1c2ccccc2c2nccn2c2cc(Cl)ccc12 | 98.1% | 57.7% | 159% | 126% |  | 91.9% | 94.2% | 66.5% | 110% | 85.5%
CN(C)CCCNc1nn2c(=O)c3ccccc3nc2c2ccccc12 | 81.4% | 41% | 66.4% | 77.1% |  | 61% | 41.2% |  | 89.2% | 47.9%
C=CCNC(=O)/C(=C/c1cccc([N+](=O)[O-])c1)NC(=O)c1ccccc1 | 116% | 108% | 102% | 116% |  | 99% | 92.5% | 7.53% (active) | 88.8% | 103%
NS(=O)(=O)c1ccc(N2CC(c3nc4ccccc4[nH]3)CC2=O)cc1 (configuration not stated) | 109% | 97.2% | 92.9% | 85.4% |  | 96.1% | 96.6% | 109% | 96.9% | 99.9%
O=C(/C=C/c1ccc([N+](=O)[O-])cc1)c1ccc2c3c(cccc13)CC2 | 38.7% | 44.8% | 79.7% | 81.4% |  | 80.9% | 33.1% | 3.27% (active) | 95.3% | -17.9% (active)
O=c1[nH]cc(Nc2cc(Cl)c3nonc3c2[N+](=O)[O-])c(=O)[nH]1 | 111% | 108% | 109% | 104% |  | 126% | 101% | 25.2% | 99.7% | -37.1% (active)
C1=C(Cc2ccccc2)n2cnc3ncnc(c32)S1 | 27.3% | 14.4% | 68% | 35.1% |  | 71.9% | 43.2% | 74.9% | 13.2% | 30%
O=C(CN1CCN(c2ccc(Cl)cc2)CC1)N1CCN(c2nnc(-c3ccccc3)c(-c3ccccc3)n2)CC1 | 62.8% | 4.43% (active) | 76.5% | 64.5% |  | 58.5% | 50.5% |  | 60.1% | 38.4%
COc1cccc(-c2nc3cc(NC(=O)c4ccc(Cl)c(C#N)c4)ccc3o2)c1 | 8.18% (active) | 8.47% (active) | -56.5% (active) | 8.99% (active) |  | -5.11% (active) | -70.7% (active) | 4.33% (active) | -82.7% (active) | 25.3%
